Rows were chosen to be rich in hits. Some 4.5% of all compounds tested hit in one or more screens of this group.
Rce1 inhib: yeast Rce1p protease inhibitors, primary screen, biochemical, fluorescence, cell-free homogeneous | CAAX prenyl protease 2 (Saccharomyces cerevisiae (strain ATCC 204508 / S288c)), Q03530 | 0.27% of 290,000 active | yeast membranes, quenched prenylated peptide cleavage fluorescence | calls only;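 active means fall in fluorescence gain of 50% or more versus controls, with final raw signal at or below 3038400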;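 further: plate controls were neutral control wells for no effect and wells lacking membranes for full effect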
HDAC3 inh: HDAC3 deacetylase inhibitors, primary screen, biochemical, fluorescence, cell-free homogeneous; recombinant HDAC3, fluorogenic peptide/trypsin coupled; inhibition, % at 8.3 µM; 0.15% of 320,000 active; in the data active means inhibition above about 26%, passing the limit was not always enough
Target sequence (O15379 whole entry, looked up): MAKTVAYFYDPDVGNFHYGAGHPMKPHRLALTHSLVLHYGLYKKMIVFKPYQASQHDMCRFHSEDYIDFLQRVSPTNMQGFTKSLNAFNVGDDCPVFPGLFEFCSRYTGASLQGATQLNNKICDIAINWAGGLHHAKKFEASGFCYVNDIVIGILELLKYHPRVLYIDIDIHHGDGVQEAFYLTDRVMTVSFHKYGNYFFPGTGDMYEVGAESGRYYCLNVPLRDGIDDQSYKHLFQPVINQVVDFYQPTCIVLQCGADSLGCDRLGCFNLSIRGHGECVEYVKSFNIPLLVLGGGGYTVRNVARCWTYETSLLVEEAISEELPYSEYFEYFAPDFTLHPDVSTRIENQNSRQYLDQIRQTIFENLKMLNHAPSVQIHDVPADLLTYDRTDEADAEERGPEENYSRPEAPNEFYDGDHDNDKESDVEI
Rtt109 HAT inh: inhibitors of C. albicans Rtt109/Vps75 HAT, primary screen, biochemical, ThioGlo CoA-SH fluorescence, plate reader. purified Rtt109/Vps75, 4 h. inhibition, % at 34.9 µM. 0.16% of 330,000 active. AID 540336, 2011;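 active means inhibition of at least 50% in every replicate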
Efflux pump inh: inhibitors of Candida efflux pumps in yeast, primary screen, S. cerevisiae, Nile Red, multiplex; S. cerevisiae Candida pump triplex; inhibition, % at 10 µM; 0.44% of 330,000 active; AID 485275, 2010;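 active means plate passing quality check with inhibition over a set limit, or well fluorescence over plate mean plus 4 SD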;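 further: Nile Red retained in pooled yeast measured as flow cytometry median fluorescence; 0% = buffer negative control and 100% = Enniatin B positive control; higher means more Nile Red kept so more efflux inhibition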
GRK2 aptamer HTS: compounds blocking aptamer binding on GRK2 – biochemical, human GRK2, bead flow cytometry, HTS, primary screen; Beta-adrenergic receptor kinase 1 (Homo sapiens), P25098; FAM-aptamer displacement from GRK2; inhibition of aptamer binding, % at 10 µM; 0.59% of 330,000 active;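 active means inhibition of aptamer binding above 40%, roughly 3 SD of noise, on plates passing a quality check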;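 further: median bead fluorescence of bound FAM aptamer so fluorescent compounds give negative values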
ALR inh: inhibitors of human ALR sulfhydryl oxidase, primary screen, biochemical, H2O2 detection, HRP-luminol luminescence, single point | FAD-linked sulfhydryl oxidase ALR (Homo sapiens), P55789 | purified ALR, DTT oxidation | inhibition, % (no concentration beside the values) | 3.8% of 290,000 active;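 active means mean replicate inhibition above about 79%, with every replicate also reaching it, limit read from the data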
Target sequence (P55789 whole entry, looked up): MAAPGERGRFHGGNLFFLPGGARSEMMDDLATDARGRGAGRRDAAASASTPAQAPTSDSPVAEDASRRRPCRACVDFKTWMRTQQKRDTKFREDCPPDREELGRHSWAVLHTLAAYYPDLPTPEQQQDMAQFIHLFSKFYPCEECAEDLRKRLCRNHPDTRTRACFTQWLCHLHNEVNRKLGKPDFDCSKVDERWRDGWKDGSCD
* = called active by the depositor; i = inactive; . = not tested or not shown; + = active, no number.

SMILES | Rce1 inhib | HDAC3 inh | Rtt109 HAT inh | Efflux pump inh | GRK2 aptamer HTS | ALR inh
Cc1ccc2nc(SCc3cn4cccnc4n3)[nH]c2c1 | i | 2.1 | 2.6 | -0.2 | 2.0 | .
Oc1ccc(/C=N/NC(=S)N2CCOCC2)cc1 | i | 13.4 | . | 0.1 | 2.0 | 99.0*
O=S(=O)(c1ccc(Cl)c(NC(=S)N/N=C/c2ccc(O)cc2)c1)N1CCOCC1 | i | -0.1 | 16.3 | -0.2 | 2.0 | 98.7*
O=C1CSC(c2ccccc2[N+](=O)[O-])N1c1ccccc1 (stereo not drawn) | i | 1.5 | 3.8 | 0.0 | 0.0 | 99.4*
CN(C)c1ccc(C(=S)N2CCNCC2)cc1 | i | -0.6 | -6.8 | 1.2 | 0.0 | 99.4*
Cc1ccc(N2CCN(CC(O)COc3ccccc3)CC2)cc1 (stereo not drawn) | i | -4.2 | 4.1 | 0.0 | 0.0 | 95.0*
O=S(=O)(Nc1ccccc1F)c1ccc(Cl)nc1 | . | . | 2.2 | 0.1 | 0.0 | .
COc1cc(/C=N/Nc2ncc(C(F)(F)F)cc2Cl)cc(OC)c1O | i | 8.6 | 1.0 | -0.1 | 3.0 | 98.8*
Cc1ccc(C(=O)NCCc2n[nH]c(=S)n2C)cc1 | i | -0.7 | 25.3 | 0.0 | 0.0 | 2.8
COc1ccc(OC)c(CNc2ccc3c(c2)nc(C)n3C)c1 | i | -1.8 | -2.6 | -0.1 | 0.0 | 85.0*
COC(=O)c1ccc(COc2ccc(/C=N/NC(N)=S)cc2)o1 | . | 8.5 | . | -0.2 | 5.0 | .
CCOC(=O)/C(=C/C=C1\Sc2ccccc2N1CC)C(C)=O | i | 23.4 | 8.0 | 0.0 | 0.0 | 87.8*
CCC(C(=O)O)n1cnc2scc(-c3ccc(C)c(C)c3)c2c1=O (stereo not drawn) | i | -2.8 | -7.9 | 0.0 | 0.0 | 92.9*
COC(=O)c1csc2c(C(F)(F)F)cc(N3CCN(C(=O)Nc4ccccc4)CC3)nc12 | i | -4.2 | -5.6 | 0.0 | 0.0 | -12.6
Cc1ccc(NC(=O)CN2CCN(C(=O)c3ccco3)CC2)cc1S(=O)(=O)N(C)C | . | . | 0.8 | . | . | .
CC(=O)Oc1ccc(-c2cccc(C(=O)N(C)c3ccc(O)cc3)c2)cc1 | i | -4.7 | -16.0 | 0.7 | 1.0 | 86.2*
OCCCN=C1CCCc2c1[nH]c1ccc(Cl)cc21 | i | -2.7 | -3.3 | 0.0 | 0.0 | -5.8
CCN(CCCNC(=O)CCc1nc(-c2ccc(OC)cc2)no1)c1cccc(C)c1 | i | 1.9 | 8.5 | 0.2 | 1.0 | 86.7*
COCCN(Cc1ccccc1)C(=O)c1c(C)nn(-c2ccccc2)c1C | i | -15.8 | -9.2 | 0.1 | 1.0 | -1.9
Cc1onc(-c2ccccc2)c1C(=O)NCCSCc1ccco1 | . | -3.8 | 8.2 | 0.0 | 0.0 | -6.4
O=C(Nc1cc(C(F)(F)F)ccc1-n1cncn1)c1ccc([N+](=O)[O-])o1 | i | -3.8 | 4.8 | 0.1 | 1.0 | -28.5
CCn1c(SCC(=O)N2CCCC2)nc2c(c1=O)SC(C)C2 (stereo not drawn) | i | . | -2.1 | 0.1 | 0.0 | -10.9
Oc1ccc(/C=N/Nc2ncnc3c2ncn3Cc2ccccc2)cc1O | i | 7.7 | 5.5 | 0.2 | 3.0 | 96.0*
O=C(Nc1ccc(S(=O)(=O)Nc2nccs2)cc1)c1cnc(Cl)c(Cl)c1 | i | 7.2 | -1.8 | 0.4 | 3.0 | -2.1
Cc1cc2nc3ccc(=[N+](C)C)cc-3sc2cc1N | i | . | 39.5 | . | . | .
SMILES | Rce1 inhib | HDAC3 inh | Rtt109 HAT inh | Efflux pump inh | GRK2 aptamer HTS | ALR inh
CCOC(=O)c1c(NC(=O)c2nn(CC)cc2Br)sc2c1CCCCC2 | i | -0.8 | -14.0 | -0.1 | 0.0 | -2.7
CCC(=O)N(Cc1cc2ccc(C)cc2[nH]c1=O)c1ccccc1OC | i | 0.0 | 1.8 | 0.3 | 0.0 | .
COc1cccc(NC(=O)NNC(=O)CCc2ccc(O)c(O)c2)c1 | i | -1.2 | 8.0 | 0.1 | 3.0 | 99.2*
S=c1[nH]nc(CSCc2ccccc2Cl)n1-c1ccccc1 | i | 2.3 | 4.8 | 0.1 | 1.0 | 93.9*
COc1ccc(C(=O)/C=C/Nc2ccc(S(=O)(=O)Nc3onc(C)c3C)cc2)cc1 | i | 1.6 | 5.8 | 0.3 | 0.0 | 97.3*
O=C(COC(=O)COc1ccccc1)Nc1ncc([N+](=O)[O-])s1 | . | 0.5 | -0.6 | -0.2 | 1.0 | 95.8*
COc1cc(/C=N/n2nnnc2N)ccc1O | i | -1.4 | 3.5 | 0.0 | 0.0 | 99.4*
Cc1ccc(CN2CCN(/N=C/c3cccnc3)CC2)cc1 | i | 4.0 | -0.3 | 0.1 | 0.0 | .
CCOC(=O)N1CCC(NS(=O)(=O)c2ccc(NC(C)=O)c(Cl)c2)CC1 | . | -2.5 | . | 0.0 | 2.0 | 0.4
O=C1CSC(c2ccccc2[N+](=O)[O-])N1c1cccc(F)c1 (stereo not drawn) | i | -2.7 | 4.9 | -0.2 | 0.0 | 98.8*
O=C(/C=C/c1ccccc1)NCCS(=O)(=O)N1CCN(c2ccc(F)cc2)CC1 | i | -2.5 | -9.9 | -0.1 | 0.0 | -1.1
CCN(c1ccccc1)S(=O)(=O)c1ccc(Cl)c(NC(=O)CNCc2ccccc2OC)c1 | . | 7.4 | 1.9 | -0.2 | 0.0 | -2.9
O=C(Nc1ccccc1N1CCCC1)c1cccc(F)c1 | i | 1.7 | -0.6 | 0.0 | 2.0 | 98.5*
Nc1ccc(C(=O)N2CCN(S(=O)(=O)c3ccc4c(c3)OCCCO4)CC2)cc1[N+](=O)[O-] | . | -1.4 | -3.6 | 0.1 | 6.0 | -21.9
CC[n+]1c(/C=C2\Sc3ccccc3N2C)ccc2cccc(C)c21 | i | . | 20.9 | . | . | .
O=C(O)c1ccc(N/N=C/c2ccc(-c3ccc(Br)cc3)o2)cc1 | i | -0.5 | 15.7 | -0.4 | 0.0 | .
O=C(O)COc1ccccc1/C=C1\SC(=O)N(Cc2ccc(F)cc2)C1=O | i | 0.1 | -14.6 | 0.3 | 4.0 | 97.7*
COCCN(C(=O)c1cc(CN2C(=O)c3ccccc3C2=O)ccc1OC)c1c(N)n(CC(C)C)c(=O)[nH]c1=O | . | . | -15.2 | . | . | .
COCCNC(=S)N/N=C/c1ccc(N2CCOCC2)cc1 | i | -8.4 | . | 0.0 | 1.0 | 98.5*
Cc1ccc(/C=C2\C(=N)N3N=C(CC(=O)N4CCOCC4)SC3=NC2=O)o1 | i | -1.2 | 3.2 | 0.1 | 9.0 | 91.5*
O=C1c2nc3cc(-c4ccco4)[nH]n3c(=O)c2CN1C1CCCCC1 | i | -59.3 | . | 0.2 | 11.0 | 13.3
Cc1nc(SCC(=O)Nc2nc3ccccc3s2)n[nH]1 | i | -8.9 | 3.2 | -0.1 | 2.0 | -12.0
